Measurements published in PubChem BioAssay (NCI).
This is part of a sample that, as a whole, favours compounds with a hit. Of some 83,000 tested, about 20% had one in any assay.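 48-hour exposure, single concentration, 96-well plates; percent growth endpoint where 0 means no net growth. Active: below 10.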 The source made the active and inactive calls.

Experiments:
Experiment in all cases: NCI-60 one-dose screen, 48 h (100 = growth as untreated, 0 = no growth, -100 = all killed)
Conditions in all cases: 10 µM unless noted
NCI-H23 lung = test system: NCI-H23 lung
NCI-H226 lung = test system: NCI-H226 lung
NCI-H322M lung = test system: NCI-H322M lung
HOP-62 NSCLC = test system: HOP-62 NSCLC
NCI-H460 lung = test system: NCI-H460 lung
HOP-92 NSCLC = test system: HOP-92 NSCLC
NCI-H522 lung = test system: NCI-H522 lung
A549/ATCC NSCLC = test system: A549/ATCC NSCLC
786-0 renal = test system: 786-0 renal
COLO 205 colon = test system: COLO 205 colon
DU-145 prostate = test system: DU-145 prostate
K-562 leukemia = test system: K-562 leukemia
MALME-3M melanoma = test system: MALME-3M melanoma
MDA-MB-231 breast = test system: MDA-MB-231 breast
RXF 393 renal = test system: RXF 393 renal
SF-295 CNS = test system: SF-295 CNS
SF-539 CNS = test system: SF-539 CNS
UACC-257 melanoma = test system: UACC-257 melanoma
M14 melanoma = test system: M14 melanoma
SF-268 CNS = test system: SF-268 CNS

Measured: growth

CCNS(=O)(=O)c1ccc(C)cc1
inactive: NCI-H23 lung 100% | NCI-H226 lung 103% | NCI-H322M lung 102% | HOP-62 NSCLC 100% | NCI-H460 lung 101% | HOP-92 NSCLC 69.7% | NCI-H522 lung 114% | A549/ATCC NSCLC 95.8% | 786-0 renal 110% | COLO 205 colon 113% | DU-145 prostate 96.5% | K-562 leukemia 105% | MALME-3M melanoma 104% | MDA-MB-231 breast 113% | RXF 393 renal 113% | SF-295 CNS 104% | SF-539 CNS 102% | UACC-257 melanoma 107% | M14 melanoma 106%

Cc1cc(N=Nc2ccc(-c3ccc(N=Nc4ccc(O)c(C(=O)O)c4)cc3)cc2)c(N)c(N=Nc2ccc(C(=O)O)cc2)c1N
inactive: NCI-H23 lung 93.4% | NCI-H226 lung 92.4% | NCI-H322M lung 99.9% | HOP-62 NSCLC 99.7% | NCI-H460 lung 117% | HOP-92 NSCLC 71.8% | NCI-H522 lung 85.2% | A549/ATCC NSCLC 102% | 786-0 renal 84.4% | COLO 205 colon 108% | DU-145 prostate 110% | K-562 leukemia 75.1% | MALME-3M melanoma 95.2% | MDA-MB-231 breast 102% | RXF 393 renal 94.7% | SF-268 CNS 98.7% | SF-539 CNS 93.2% | UACC-257 melanoma 110% | M14 melanoma 86.5%

O=C(Nc1ccccc1)C(CCCCN1C(=O)c2ccccc2C1=O)N1C(=O)c2ccccc2C1=O (stereo unspecified)
inactive: NCI-H23 lung 107% | NCI-H226 lung 95.3% | NCI-H322M lung 98% | HOP-62 NSCLC 109% | NCI-H460 lung 109% | HOP-92 NSCLC 76.8% | NCI-H522 lung 94.6% | A549/ATCC NSCLC 97.8% | 786-0 renal 99.6% | COLO 205 colon 118% | DU-145 prostate 95.4% | K-562 leukemia 82.8% | MDA-MB-231 breast 109% | RXF 393 renal 110% | SF-268 CNS 99.8% | SF-295 CNS 101% | SF-539 CNS 111% | UACC-257 melanoma 106%

COc1cc(C2C=C(C)N=C3SC=NN32)cc(OC)c1OC (stereo unspecified)
inactive: NCI-H23 lung 100% | NCI-H226 lung 108% | NCI-H322M lung 112% | HOP-62 NSCLC 102% | NCI-H460 lung 108% | HOP-92 NSCLC 91.4% | NCI-H522 lung 104% | A549/ATCC NSCLC 101% | 786-0 renal 112% | COLO 205 colon 115% | DU-145 prostate 115% | K-562 leukemia 108% | MDA-MB-231 breast 104% | RXF 393 renal 113% | SF-268 CNS 111% | SF-295 CNS 107% | SF-539 CNS 99.1% | UACC-257 melanoma 94.8% | M14 melanoma 109%

CCCNC(=S)N/N=C(\C)c1ccccn1
active: NCI-H322M lung 4.31% | M14 melanoma 6.11%
inactive: NCI-H23 lung 35.7% | NCI-H226 lung 21.5% | HOP-62 NSCLC 44% | NCI-H460 lung 17.7% | HOP-92 NSCLC 37.2% | NCI-H522 lung 56.4% | A549/ATCC NSCLC 31.7% | 786-0 renal 20.4% | COLO 205 colon 20.8% | DU-145 prostate 34.3% | K-562 leukemia 17% | MALME-3M melanoma 24.3% | MDA-MB-231 breast 41.1% | RXF 393 renal 10.4% | SF-268 CNS 38.7% | SF-539 CNS 24.2% | UACC-257 melanoma 12%

NC(N)=N/N=C\c1ccc(OCc2ccccc2)cc1
inactive: NCI-H23 lung 84% | NCI-H226 lung 46.4% | NCI-H322M lung 93.4% | HOP-62 NSCLC 62.8% | NCI-H460 lung 96.4% | HOP-92 NSCLC 40.2% | NCI-H522 lung 77.3% | A549/ATCC NSCLC 82.8% | 786-0 renal 81.7% | DU-145 prostate 87.4% | K-562 leukemia 36% | MALME-3M melanoma 91.5% | MDA-MB-231 breast 66.1% | SF-295 CNS 99% | SF-539 CNS 87.7% | UACC-257 melanoma 90.4% | M14 melanoma 81.5%
active: COLO 205 colon -62.8% | RXF 393 renal -3.77%

COc1cc2cc(C(=O)Nc3ccccc3)c(N)nc2cc1OC
active: NCI-H460 lung -40.2% | HOP-92 NSCLC -11.4% | NCI-H522 lung -65.3% | COLO 205 colon -93.3% | K-562 leukemia -49.2% | MALME-3M melanoma -78.2% | MDA-MB-231 breast -49.6% | RXF 393 renal -14.7% | UACC-257 melanoma -81.3% | M14 melanoma -67.3%
inactive: NCI-H23 lung 77.6% | NCI-H226 lung 65.2% | NCI-H322M lung 44.1% | HOP-62 NSCLC 47.7% | A549/ATCC NSCLC 15.3% | 786-0 renal 21.2% | DU-145 prostate 12.7% | SF-268 CNS 26.2% | SF-539 CNS 34.3%

COc1c(B(O)O)cccc1-c1nc2c(F)cc3n[nH]c(C)c3c2c2c1CCCC2
active: NCI-H226 lung -0.685% | NCI-H522 lung 9.41% | A549/ATCC NSCLC 9.82% | RXF 393 renal -19.3% | SF-539 CNS 4.1%
inactive: NCI-H23 lung 17.5% | NCI-H322M lung 27.6% | HOP-62 NSCLC 22% | NCI-H460 lung 11.7% | HOP-92 NSCLC 24.7% | 786-0 renal 19.8% | COLO 205 colon 15.6% | DU-145 prostate 15% | K-562 leukemia 17.8% | MALME-3M melanoma 55.9% | MDA-MB-231 breast 25.5% | SF-268 CNS 17.5% | UACC-257 melanoma 18.8% | M14 melanoma 41.1%
